Data taken from the supplement of paper PMC10981050.
Values joined by “and” are separate entries in the source; they are usually repeats but may differ in a detail not shown here. Identical values can stand only once. Counter-ions that a name gives are not always drawn.

Key:
Assay in all cases: cell viability relative to vehicle control; higher = less cytotoxic
Details in all cases: 10 µM
K562 = system: K562
Summary of the method: (§1)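 Mutant clones made by CRISPR editing and their isogenic wild-type counterparts, from four leukaemia lines, were exposed to a single 10 µM dose of each library compound for 48 h. The supernatant was then removed and CellTiter-Glo luminescence was read. Viability was reported as percent of the on-plate vehicle control.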

MARIMO = system: MARIMO
Summary of the method: as §1

MOLM14 = system: MOLM14
Summary of the method: as §1

OCI-AML2 = system: OCI-AML2
Summary of the method: as §1

SMILES | cell viability (K562; SRSF2 genotype: SRSF2 P95H/wt) | cell viability (K562; SRSF2 genotype: SRSF2 wt/wt) | cell viability (MARIMO; SRSF2 genotype: SRSF2 P95H/wt) | cell viability (MARIMO; SRSF2 genotype: SRSF2 wt/wt) | cell viability (MOLM14; SRSF2 genotype: SRSF2 P95H/wt) | cell viability (MOLM14; SRSF2 genotype: SRSF2 wt/wt) | cell viability (OCI-AML2; SRSF2 genotype: P95H/wt) | cell viability (OCI-AML2; SRSF2 genotype: wt/wt)
Oc1ccc(-c2c(-c3ccccc3)nn3c(C(F)(F)F)cc(C(F)(F)F)nc23)cc1 | 87.4% and 87.6% | 83% | 85.7% | 93.3% | 75.9% | 86.1% | 92% | 103%
O=C(O)CCCCCCCC(O)C(O)CCCCCCO (stereo not given) [Aleuritic Acid] | 105% and 100% | 97.5% | 107% | 112% | 98.4% | 107% | 97.2% | 101%
OC[C@H]1O[C@@](CO)(O[C@H]2O[C@H](CO)[C@@H](O)[C@H](O)[C@H]2O)[C@@H](O[C@H]2O[C@H](CO)[C@@H](O)[C@H](O)[C@H]2O)[C@@H]1O [D-(+)-Melezitose] | 100% | 97.6% | 105% | 115% | 98.5% | 107% | 95.1% | 95.5%
C=CCNC(N)=S [Allylthiourea] | 98.8% and 95.9% | 107% | 108% | 112% | 101% | 104% | 99.8% | 110%
C[C@@H]1CN(c2c(F)c(N)c3c(=O)c(C(=O)O)cn(C4CC4)c3c2F)C[C@H](C)N1 [Sparfloxacin] | 103% | 108% | 99.7% | 104% | 101% | 106% | 109% | 105%
Cc1nc(Nc2ccc(F)cc2)nc(N2CCc3ccccc3C2C)c1C (stereo not given) [Revaprazan Hydrochloride] | 66.5% and 73.7% | 68.7% | 67.6% | 56.4% | 63.3% | 72.5% | 75% | 67.2%
CN1CC(=O)N2[C@H](c3ccc4c(c3)OCO4)c3[nH]c4ccccc4c3C[C@@H]2C1=O [Tadalafil (Cialis)] | 101% and 99.7% | 106% | 98.5% | 105% | 97.3% | 99.8% | 103% | 108%
C[n+]1c2n(c(=O)c3ccccc31)CCc1c-2[nH]c2ccccc12 [Dehydroevodiamine] | 93.1% and 93.3% | 91.5% | 88.7% | 88.2% | 94.8% | 98.2% | 97.2% | 87.5%
OCC(O)C(O)C(O)C(O)CO (stereo not given) [Allitol] | 111% and 98.4% | 111% | 107% | 101% | 108% | 103% | 109% | 99.3%
CNC(CC(=O)O)C(=O)O [NMDA (N-Methyl-D-aspartic acid)] | 102% and 94.2% | 99.7% | 101% | 99.5% | 100% | 99% | 94.4% | 107%
CCC1(c2c[nH]cn2)Cc2ccccc2C1 [Atipamezole hydrochloride] | 90.5% and 99.4% | 104% | 92.4% | 99.1% | 96.2% | 99.7% | 98.5% | 95.2%
C[C@H](Cc1cc2c(c(C(N)=O)c1)N(CCCO)CC2)NCCOc1ccccc1OCC(F)(F)F [Silodosin] | 81.7% and 88.2% | 87.5% | 86.2% | 85.6% | 87.2% | 89.5% | 74.7% | 80%
CNC(=O)c1ccc2cc([C@@]3(O)CCn4cncc43)ccc2c1 [TAK-700 (Orteronel)] | 107% and 98.8% | 97.3% | 93.2% | 105% | 101% | 100% | 95.6% | 104%
C=C1CC[C@H](O)C/C1=C/C=C1\CCC[C@]2(C)[C@@H]([C@H](C)/C=C/[C@H](C)C(C)C)CC[C@@H]12 [Vitamin D2 (Ergocalciferol)] | 103% and 100% | 102% | 101% | 104% | 93.4% | 102% | 100% | 98.3%
COC1=C(OC)C(=O)C(CCCCCCCCCCO)=C(C)C1=O [Idebenone] | 78.7% and 86.7% | 86.9% | 85.6% | 89.6% | 88% | 88.7% | 68.8% | 75.2%
COc1cccc(-c2c(C)n(Cc3c(F)cccc3C(F)(F)F)c(=O)n(C[C@H](NCCCC(=O)O)c3ccccc3)c2=O)c1F [Elagolix Sodium] | 97% and 93% | 96.3% | 104% | 115% | 99% | 101% | 110% | 104%
CO/N=C(\C(=O)N[C@@H]1C(=O)N2C(C(=O)OCOC(=O)C(C)(C)C)=C(/C=C\c3scnc3C)CS[C@H]12)c1csc(N)n1 [Cefditoren pivoxil] | 103% and 99.7% | 101% | 104% | 111% | 94.5% | 103% | 102% | 111%
NCCCNCCCCNCCCN [Spermine] | 104% and 102% | 104% | 103% | 111% | 100% | 103% | 101% | 106%
CC1(C)[C@@H](OC(=O)CCC(=O)O)CC[C@]2(C)[C@H]3C(=O)C=C4[C@@H]5C[C@@](C)(C(=O)O)CC[C@]5(C)CC[C@@]4(C)[C@]3(C)CC[C@@H]12 [Carbenoxolone disodiuM] | 95.9% and 92.2% | 88% | 96.2% | 99% | 91.8% | 96.7% | 89.3% | 103%
COc1cc(C=CC(=O)CC(=O)C=Cc2ccc(O)cc2)ccc1O [Demethoxycurcumin] | 46.9% and 54.2% | 64.6% | 62.9% | 64.4% | 8.11% | 13.7% | 13.5% | 23.6%

SMILES | cell viability (K562; SRSF2 genotype: SRSF2 P95H/wt) | cell viability (K562; SRSF2 genotype: SRSF2 wt/wt) | cell viability (MARIMO; SRSF2 genotype: SRSF2 P95H/wt) | cell viability (MARIMO; SRSF2 genotype: SRSF2 wt/wt) | cell viability (MOLM14; SRSF2 genotype: SRSF2 P95H/wt) | cell viability (MOLM14; SRSF2 genotype: SRSF2 wt/wt) | cell viability (OCI-AML2; SRSF2 genotype: P95H/wt) | cell viability (OCI-AML2; SRSF2 genotype: wt/wt)
O=C1C2=C(CCN(Cc3ccccc3)C2)N2CCN=C2N1Cc1ccc(C(F)(F)F)cc1 | 39% and 40.3% | 34% | 43% | 36.9% | 31.1% | 34.1% | 22.3% | 22.3%
O=C(Nc1cccc(Nc2ncc(Br)c(NCCc3cnc[nH]3)n2)c1)N1CCCC1 | 46.5% and 64.2% | 47.1% | 49.8% | 45.4% | 5.3% | 3.38% | 4.66% | 10.9%
CC(C)NC[C@H](O)COc1ccc(CCOCC2CC2)cc1 [Levobetaxolol HCl] | 91.7% and 81.4% | 83% | 83% | 90.6% | 89.1% | 91.8% | 79.4% | 98.4%
O=c1c(-c2ccc(O)cc2)coc2cc(O[C@@H]3O[C@H](CO)[C@@H](O)[C@H](O)[C@H]3O)cc(O)c12 [Genistin (Genistoside)] | 95.5% and 108% | 94.7% | 94.6% | 98% | 89% | 99.7% | 92.1% | 93.4%
O=C(CCCN1CCC(O)(c2ccc(Cl)cc2)CC1)c1ccc(F)cc1 [Haloperidol (Haldol)] | 87.7% and 94.9% | 94.5% | 73.9% | 85.3% | 84.8% | 91% | 84.2% | 91%
CC1(C)CC[C@]2(C(=O)O)[C@H](O)C[C@]3(C)C(=CC[C@@H]4[C@@]5(C)CC[C@H](O)[C@@](C)(C=O)[C@@H]5CC[C@]43C)[C@@H]2C1 [Quillaic acid] | 96.1% and 95.3% | 82.9% | 95% | 104% | 84.6% | 91.7% | 98.9% | 96.8%
CN1CCN(c2cccc(Nc3nc4c(-c5ccc(S(C)(=O)=O)cc5)cccn4n3)c2)CC1 | 68% and 76.9% | 70.5% | 67.1% | 67.8% | 3.24% | 3.52% | 11.9% | 22.6%
C[C@@H](Nc1nc(N[C@H](C)C(F)(F)F)nc(-c2cccc(Cl)n2)n1)C(F)(F)F [Vorasidenib (AG-881)] | 91.3% and 90.9% | 84.7% | 88.3% | 105% | 89% | 85.3% | 104% | 98.3%
N/C(=N\N=C\c1ccc(Cl)cc1)N/N=C/c1ccc(Cl)cc1 [Robenidine Hydrochoride] | 70.9% and 65.6% | 67.4% | 65.7% | 67.8% | 59.2% | 65.9% | 60.2% | 73.3%
Cc1c[nH]c2nc(Nc3ccc(N4CCN(C)CC4)c(F)c3)nc(-c3cccc(CC#N)c3)c12 | 11.7% and 1.85% | 4.64% | 4.43% | 2.84% | 0.86% | 0.46% | 0.41% | 4.1%
Cc1ncc(COP(=O)(O)O)c(C=O)c1O [Pyridoxal 5-phosphate monohydrate] | 97.8% and 103% | 101% | 91.2% | 107% | 99.2% | 102% | 101% | 101%
Cc1cc2c(s1)Nc1ccccc1N=C2N1CCN(C)CC1 [Olanzapine (Zyprexa)] | 95.8% and 89.5% | 90.7% | 92.5% | 102% | 93.8% | 95.8% | 81.7% | 92.2%
Nc1ccc(S(=O)(=O)Nc2nccs2)cc1 [Sulfathiazole] | 104% and 98.6% | 95.4% | 95.8% | 107% | 103% | 102% | 96% | 105%
COc1ccc(-c2coc3cc(O)ccc3c2=O)cc1 [Formononetin (Formononetol)] | 93.6% and 91.7% | 86.4% | 82.4% | 91.4% | 99.9% | 99.6% | 86.7% | 80.2%
Cc1cnc(-c2ccccc2C(C)C)nc1NCc1ccc(-n2ccnn2)cc1 | 76.7% and 83.9% | 74.5% | 91.1% | 89.7% | 94% | 88.5% | 93.2% | 90.2%
CCOC(=O)N1CCN(c2ccc(OC[C@H]3CO[C@](Cn4ccnc4)(c4ccc(Cl)cc4Cl)O3)cc2)CC1 [Elubiol] | 43.3% and 36.5% | 41.8% | 29.3% | 28.8% | 39% | 21.1% | 10.3% | 15.9%
NC(=O)c1cccnc1 [Nicotinamide (Vitamin B3)] | 106% and 112% | 113% | 107% | 103% | 105% | 104% | 104% | 111%
CC(=O)[C@H]1CC[C@H]2[C@@H]3CCC4=CC(=O)CC[C@]4(C)[C@H]3CC[C@]12C [Progesterone (Prometrium)] | 78% and 87.7% | 81.7% | 60.7% | 38.8% | 75% | 78.8% | 54.5% | 59.9%
CN1CCN(Cc2ccc(NC(=O)Nc3ccc(Oc4cc(NC(=O)C5CC5)ncn4)cc3)cc2C(F)(F)F)CC1 | 21.2% and 19% | 20.5% | 1.8% | 1.13% | 0.31% | 0.31% | 0.36% | 1.73%
CC(=O)OCOC(=O)CN(CC(=O)OCOC(C)=O)c1ccccc1OCCOc1ccccc1N(CC(=O)OCOC(C)=O)CC(=O)OCOC(C)=O | 18.9% and 10.1% | 6.38% | 1.03% | 0.7% | 0.2% | 0.25% | 2.33% | 4.73%
